In the library only some 0.59% were active in any assay of this set; here they are far more common.
Rv3671c inh – inhibitors of M. tuberculosis serine protease Rv3671c | P9WHR9 | inhibition, % at 5.96 µM | 320,000 compounds, 0.048% hits; in the data active = inhibition above about 38%;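 note: extracellular domain of Rv3671c used as enzyme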
Target sequence (P9WHR9 whole entry, looked up, the tested form may be a part): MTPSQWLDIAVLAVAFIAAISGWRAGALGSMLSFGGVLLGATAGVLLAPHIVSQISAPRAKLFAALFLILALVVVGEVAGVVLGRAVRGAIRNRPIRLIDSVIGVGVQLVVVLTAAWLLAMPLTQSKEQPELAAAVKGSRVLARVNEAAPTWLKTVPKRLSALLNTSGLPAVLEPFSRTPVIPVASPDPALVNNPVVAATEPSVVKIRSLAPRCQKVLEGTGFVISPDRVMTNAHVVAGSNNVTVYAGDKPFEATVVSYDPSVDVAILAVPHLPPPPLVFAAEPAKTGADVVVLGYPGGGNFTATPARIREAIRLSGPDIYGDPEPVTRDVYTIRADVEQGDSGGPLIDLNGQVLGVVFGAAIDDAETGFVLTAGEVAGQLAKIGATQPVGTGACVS
UGM FP inh – Mtb UDP-galactopyranose mutase inhibition; AID 504406; P9WIQ1; inhibition, % at 10 µM; 320,000 compounds, 0.06% hits; purified UGM, fluorescence polarization probe displacement; in the data active = inhibition above about 10%, passing the limit was not always enough
VHR inh abs – inhibitors of human VHR1 phosphatase (DUSP3); recombinant VHR phosphatase, pNPP absorbance; inhibition, % at 13.3 µM; AID 1654; 290,000 compounds, 0.52% hits; P51452; in the data active = inhibition above about 50%
Target sequence (P51452 whole entry, looked up): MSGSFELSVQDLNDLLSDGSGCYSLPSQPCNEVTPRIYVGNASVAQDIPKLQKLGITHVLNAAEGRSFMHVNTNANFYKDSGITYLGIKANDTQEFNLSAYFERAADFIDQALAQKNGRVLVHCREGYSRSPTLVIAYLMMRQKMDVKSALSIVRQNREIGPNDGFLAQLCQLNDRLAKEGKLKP
Mtb hypoxia inh – Mtb hypoxia fluorescent reporter inhibition; M. tuberculosis hypoxia-regulated fluorescent reporter, fluorescence; fluorescence inhibition, % (test concentration not listed); 300,000 compounds, 0.1% hits; in the data active = fluorescence inhibition mostly above about 23%, no sharp cut-off; inactive = mostly below about 17%
Mtb bLac sens – beta-lactam sensitization of Mtb H37Rv | AID 434955 | M. tuberculosis H37Rv growth with meropenem, percent inhibition | 330,000 compounds, 0.27% hits | inhibition, % at 25 µM; call rule not given here;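 note: growth measured after seven days incubation then overnight dye step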
Large screens that a line does not name were inactive.

O=C(O)C1CC(=O)N(c2ccc(F)cc2)C1 (stereo unspecified)	none
CC(NC(=O)c1ccc(F)cc1)c1ccccc1 (stereo unspecified)	Mtb hypoxia inh 55.8
O=C(NCc1ccc2c(c1)OCO2)c1c(Cl)cccc1Cl	VHR inh abs 55.5
CCCN(CC(=O)Nc1ccccc1C)C(=O)CCl	Mtb hypoxia inh 35.0
O=C(OCCN1C(=O)c2cccc3c(N4CCOCC4)ccc(c23)C1=O)c1ccc(Cl)cc1Cl	UGM FP inh 22.9
CCC(C)NC(=O)N[C@@H](CCSC)C(=O)OC (stereo partly specified)	VHR inh abs 56.4
CC(=O)N/C(=N\c1nc(C)cc(C)n1)Nc1ccc2ccccc2c1	VHR inh abs 53.9 (no result: Mtb hypoxia inh)
O=Cc1ccc(OC(=O)C2CC(=O)N(c3ccc(F)cc3)C2)cc1 (stereo unspecified)	VHR inh abs 51.2
O=C(NN=Cc1cc([N+](=O)[O-])ccc1N1CCNCC1)c1ccc([N+](=O)[O-])cc1	none (no result: Rv3671c inh, UGM FP inh, VHR inh abs, Mtb bLac sens)
COc1ccc(C2C([N+](=O)[O-])=C(N)Oc3c2c(=O)oc2ccccc32)cc1 (stereo unspecified)	none
COc1ccc(N(CC(=O)Nc2cccc(F)c2)S(=O)(=O)c2c(C)[nH]c(=O)[nH]c2=O)cc1	VHR inh abs 55.7
COc1ccccc1N1CCN(C2CCCCC2NS(=O)(=O)c2ccccc2)CC1 (stereo unspecified)	none
CCc1nnc(NC(=O)C2CSC3(C)CCC(=O)N23)s1 (stereo unspecified)	none (no result: VHR inh abs)
CCCN1C(=O)c2ccccc2NC1c1ccc(OC)cc1OC (stereo unspecified)	none
O=C1c2cccc3c(N4CCCCC4)ccc(c23)C(=O)N1c1cccc(O)c1	none
O=C(NCCNS(=O)(=O)c1ccccc1)c1ccc([N+](=O)[O-])cc1	VHR inh abs 58.3
O=C1CN(C(=O)COC(=O)c2ccc(Br)o2)c2ccccc2N1	Mtb hypoxia inh 26.0 (no result: VHR inh abs)
O=C(COC(=O)c1ccccc1NCCO)NCC1CCCCC1	Mtb hypoxia inh 31.0 (no result: VHR inh abs)
CCC(C)[C@H](NC(=O)N1CCN(c2cccc(C(F)(F)F)c2)CC1)C(=O)OC (stereo partly specified)	none
O=C(OCCN1C(=O)c2cccc3c(N4CCOCC4)ccc(c23)C1=O)c1cccc(Cl)c1	UGM FP inh 24.5
O=C(O)c1ccc(NC(=O)C2(c3ccccc3)CCCC2)cc1	none
COc1cccc(C2C([N+](=O)[O-])=C(N)Oc3c2c(=O)oc2ccccc32)c1 (stereo unspecified)	VHR inh abs 51.6
O=C(N/N=C/c1cc([N+](=O)[O-])ccc1N1CCNCC1)c1ccc([N+](=O)[O-])cc1	VHR inh abs 52.1 (no result: Mtb hypoxia inh)
Cc1ccc(P(=O)(CC(=O)O)c2ccc(C)cc2)cc1	none
O=[N+]([O-])c1ccc(NCCNS(=O)(=O)c2ccccc2)cc1	none
CCCCCCCSc1nsc(N)n1	VHR inh abs 57.3
O=C(Nc1cccc(Cl)c1)Nc1ccnc(-c2cccnc2)n1	none
COc1ccc(CN(C(=O)c2oc3ccccc3c2C)C2CCS(=O)(=O)C2)cc1 (stereo unspecified)	none (no result: Mtb hypoxia inh)
Cc1ccc(S(=O)(=O)NC(=O)Nc2ccc(N(C)C)cc2)cc1	VHR inh abs 52.2
O=[N+]([O-])c1cc(S(=O)(=O)Nc2ccccc2)ccc1NCc1ccccc1	none
O=C(O)CP(=O)(O)c1ccc(Cl)cc1	VHR inh abs 50.8 (no result: Mtb hypoxia inh)
CC(C)(C)c1nc(CN2CCOCC2)cc(CN2CCOCC2)c1O	none
CCC(NC(=O)NC1=NCCS1)(C(F)(F)F)C(F)(F)F	VHR inh abs 57.4
O=C1CN(C(=O)CNCc2ccccc2)c2ccccc2N1	VHR inh abs 52.4
Cc1ccc(Cn2ccnc2C(=O)Nc2ccccc2)cc1	none
Cc1nn(Cc2n[nH]c(=S)n2Cc2ccccc2)c(C)c1Cl	none
COc1ccccc1N(CC(=O)N1CCCC1)S(=O)(=O)c1ccc(C)cc1	none (no result: Mtb hypoxia inh)
O=C1CCC(C(=O)N2CCCC(C(=O)c3ccc4ccccc4c3)C2)=NN1 (stereo unspecified)	VHR inh abs 50.4
O=C(OCCN1C(=O)c2ccccc2C1=O)c1cc(S(=O)(=O)N2CCOCC2)ccc1Cl	none (no result: Mtb hypoxia inh)
O=C(NCc1ccccc1F)C1CCCN(C(=O)Nc2ccccc2)C1 (stereo unspecified)	none
COc1ccc(C2Nc3ccccc3C(=O)N2NC(C)=O)c(OC)c1 (stereo unspecified)	VHR inh abs 52.6
COCC(=O)N(Cc1cc2ccc(C)c(C)c2n2nnnc12)C1CCCC1	VHR inh abs 54.4
CC1CCCCN1S(=O)(=O)c1ccc([N+](=O)[O-])cc1 (stereo unspecified)	none
COC(=O)c1c(NC(=O)COC(=O)c2ccc(O)cc2)sc2c1CCCCC2	none
COc1ccc(C(=O)NC(C(=O)OCC(=O)Nc2sccc2C(N)=O)C(C)C)cc1 (stereo unspecified)	none (no result: VHR inh abs)
O=C1/C(=C/c2ccc(N3CCCC3)cc2)NC(=S)N1C1CC1	VHR inh abs 51.6
O=C1CN(C(=O)COC(=O)CNC(=O)c2ccc(Br)o2)c2ccccc2N1	none
Cc1n[nH]c(C)c1N1C(=O)c2cccc3c(N4CCCCCC4)ccc(c23)C1=O	UGM FP inh 13.6
CCC1CCCCN1S(=O)(=O)c1ccc([N+](=O)[O-])cc1 (stereo unspecified)	VHR inh abs 51.3
O=C(OCCN1C(=O)c2cccc3c(N4CCOCC4)ccc(c23)C1=O)c1ccccc1Cl	UGM FP inh 22.3
C=CCONC(=O)c1cc(OCC(F)(F)F)ccc1OCC(F)(F)F	none
COc1ccc(CN2CCOCCOCCOCC2)cc1	none
COc1ccccc1N(CC(=O)N1CCCCCC1)S(=O)(=O)c1ccc(C)cc1	VHR inh abs 50.4
Cc1cccc2cc(CN(CC3CCCO3)C(=O)c3cccnc3)c3nnnn3c12 (stereo unspecified)	none
Cc1ccc(C(=O)COC(=O)c2cccc(NC(=O)c3ccc([N+](=O)[O-])cc3[N+](=O)[O-])c2)cc1	Mtb hypoxia inh 40.6
CC(C)C(C)NC(=O)CN1C(=O)NC2(CCc3ccccc3C2)C1=O (stereo unspecified)	none
Cc1ccccc1OCCC(=O)NNC(=O)COc1cccc(F)c1	none (no result: VHR inh abs)
CCN(CC)CCOC(=O)c1ccc(NC(=O)C2(c3ccccc3)CCCC2)cc1	VHR inh abs 54.4
COc1ccc(CN2CCOCC2)cc1	VHR inh abs 51.6
O=[N+]([O-])c1cc(S(=O)(=O)Nc2ccccc2)ccc1NCc1cccnc1	VHR inh abs 59.9
COc1cccc(C(=O)Nc2c(C)nn(-c3ccccc3)c2C)c1	none
N#C/C(=C\c1cccc(OC(=O)c2cccs2)c1)C(N)=O	none
C=CCN1C(=O)c2cccc3c(N4CCCCC4)ccc(c23)C1=O	none
C=CC[n+]1ccc(/C=C2\C=Cc3cc(C)ccc3N2CC)c2ccccc21	Mtb hypoxia inh 36.0 (no result: Rv3671c inh, UGM FP inh, Mtb bLac sens)
O=C(COc1ccccc1)N=C1SC2CS(=O)(=O)CC2N1Cc1ccccc1 (stereo unspecified)	VHR inh abs 59.8
Cc1cc(C)c(S(=O)(=O)Nc2ccccc2C(=O)N2CCCC2)c(C)c1	none
O=C1c2cccc3c(N4CCCCC4)ccc(c23)C(=O)N1CCO	UGM FP inh 30.3
